Source: PubChem BioAssay AID1578 (Sanford-Burnham Center for Chemical Genomics, 2009)
About 3,000 (1%) of roughly 290,000 compounds were called active. The sample as a whole holds a higher share of actives than the screen did. Unmarked numbers belong to inactive results. Rule as the data show it: active = inhibition mostly above about 36% (no sharp cut-off); inactive = mostly below about 34%.

Assay: NOD1 signaling inhibitors, primary screen, cell-based, luminescence, uHTS (AID 1578);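 also: HEK-293T reporter cells stimulated with the NOD1 agonist gamma-tri-DAP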
Conditions: NOD1-driven NF-kB luciferase reporter cells, at 4 µM, stronger effect = higher value
For `CCOc1ccc(/C=N/NC(=O)c2ccc(CSc3nc4ccccc4[nH]3)cc2)cc1`, the inhibition was 66.9% (active).
For `CCn1c(Cc2ccc(OC)cc2)nnc1SCc1nc2ccccc2c(=O)[nH]1`, the inhibition was -38.1%.
Molecule `CCCN1C(=O)/C(=C/c2c(N3CCNC(=O)C3CC(=O)OC)nc3c(C)cccn3c2=O)SC1=S` (stereo unspecified) has an inhibition of 6.9%.
In the case of `O=Cc1c(NCCN2CCOCC2)c2ccccc2[nH]c1=O`, the inhibition is reported as 59.2% (active).
`CCN(CC)NC(=O)Nc1ccccc1` showed an inhibition of 1.7%.
With `CC(=O)/C(=C/c1ccccc1)C(=O)Nc1ccccc1C` the inhibition was 35.2%.
Work on `CCCC(=O)C1=C(O)C(C(=O)OC)C(C)(C)CC1=NC` (stereo unspecified) yielded an inhibition of 11.5%.
In the case of `c1csc(-c2csc3ncnc(NCCCN4CCOCC4)c23)c1`, the inhibition is reported as 30.7%.
Work on `CCN(CC)C(=O)CSc1nnc([C@H](Cc2c[nH]c3ccccc23)NC(=O)OC(C)(C)C)o1` yielded an inhibition of -14.8%.
With `O=[N+]([O-])c1cc(/C=N/O)ccc1Sc1ccccc1` the inhibition was 8.1%.
Work on `Cn1nccc1C(=O)NC1CCCc2c1cnn2-c1cc(F)cc(F)c1` (stereo unspecified) yielded an inhibition of 35.1%.
With `Cc1ccc(NC(=O)c2cncc(Br)c2)c(O)c1` the inhibition was 66% (active).
`CC1(C)Cc2c(sc(NC(=O)c3ccccc3)c2C(=O)O)CO1` gave an inhibition of -22.9%.
In the case of `CCOC(=O)C1=C(C)N=C2c3ccccc3C(=O)C2C1c1ccc(C)cc1` (stereo unspecified), the inhibition is reported as 44.1%.
In the case of `CC(Cl)C(=O)Nc1ncc(C(F)(F)F)cc1Cl` (stereo unspecified), the inhibition is reported as -12%.
`CCn1cc([N+](=O)[O-])c(C(=O)Nc2nc(-c3ccc(C)cc3)c(C)s2)n1` gave an inhibition of 2.6%.
`O=C(O)CCC(=O)Nc1ccc(N=Nc2ccccc2)cc1` showed an inhibition of -26.1%.
Work on `Cc1ccc(S(=O)(=O)Nc2cccc(C(=O)Nc3cc(C)ccn3)c2)cc1` yielded an inhibition of -15.9%.
For `Cc1cc(C2=NNC(=NC3CC3)SC2)c(C)n1-c1ccccc1F`, the inhibition was 96.7% (active).
Molecule `O=C(NCc1ccccc1)c1ccc2nccnc2c1` has an inhibition of 2%.
In the case of `O=C(c1noc2c1CCc1ccccc1-2)N1CCc2ccccc2C1`, the inhibition is reported as -25%.
For `COc1ccc(C(=O)C[n+]2ccc3ccccc3c2C)cc1`, the inhibition was -2.3%.
In the case of `COc1cccc2c1C(=O)c1c(O)c3c(c(O)c1C2=O)C[C@@](O)(C(=O)CO)C[C@@H]3O[C@H]1C[C@H](N)[C@H](O)[C@H](C)O1`, the inhibition is reported as 78.6% (active).
Work on `O=S(=O)(c1ccccc1)c1ncc(C(F)(F)F)cc1O` yielded an inhibition of -25.1%.
`COc1ccccc1N1CCN(C(=O)CN2C(=O)C3CCCCC3C2=O)CC1` (stereo unspecified) gave an inhibition of -30.6%.
Molecule `CSc1nnc2c3cc(F)ccc3n(Cc3ccccc3)c2n1` has an inhibition of -1.5%.
Work on `C/C(=N\NC(=O)c1cc2ccccc2cc1O)c1cccs1` yielded an inhibition of 5.7%.
`CCn1nc(C)c(Br)c1Nc1ccc(Br)cc1` showed an inhibition of 7.5%.
For `O=C(c1ccc(Cl)cc1)C1CCCN(Cc2ccc(Oc3ncccn3)cc2)C1` (stereo unspecified), the inhibition was 19.6%.
For `O=C(Cc1ccccc1)NCCc1cn2ccsc2n1`, the inhibition was -3.8%.
Work on `COc1ccc(Nc2nc(-c3c(C)nc4ncccn34)cs2)cc1` yielded an inhibition of 17.6%.
Molecule `Cc1cc(C(=O)NNS(=O)(=O)c2ccc(C(C)(C)C)cc2)nn1C(C)(C)C` has an inhibition of -6.5%.
`COc1ccc(OC)c(N/C=C/C(=O)c2ccc(OC)c(OC)c2)c1` showed an inhibition of -24.7%.
`CCOc1ccc(-c2c(=O)n(OCC)c3ccccc3[n+]2[O-])cc1` gave an inhibition of 3.2%.
`COc1ccc(OC)c(S(=O)(=O)N2CCN3CCCC3C2)c1` (stereo unspecified) gave an inhibition of -16.6%.
In the case of `O=C(O)Cc1ccc(NC(=O)Cc2ccc3ccccc3c2)cc1`, the inhibition is reported as -30.6%.
In the case of `CCS(=O)(=O)c1ccc2c(c1)N(S(C)(=O)=O)CC(C(=O)NCc1ccccc1OC)O2` (stereo unspecified), the inhibition is reported as 10.4%.
In the case of `O=C(Nc1ccc(F)cc1)c1nc[nH]c1C(=O)Nc1ccc([N+](=O)[O-])cc1`, the inhibition is reported as 45%.
Molecule `CC(C)OC(=O)CC(=O)CSc1nc2c(cc1C#N)CCCCCC2` has an inhibition of -24.1%.
With `O=C(N/N=C/c1ccccn1)c1ccc(NC(=O)c2cccc([N+](=O)[O-])c2)cc1` the inhibition was -22.2%.
In the case of `Cc1ccc(-n2c(-c3ccccc3)c[n+]3c2CCC3)cc1`, the inhibition is reported as 9.5%.
With `O=C(NCc1cccnc1)/C(=C/c1ccc(-c2cccc(C(F)(F)F)c2)o1)NC(=O)c1ccccc1` the inhibition was 11.9%.
`O=Nc1c(O)n(Cc2ccccc2)c2ccccc12` showed an inhibition of 9.5%.
`Fc1ccc(-n2ncc3c(SCc4cccnc4)ncnc32)cc1` showed an inhibition of -6.1%.
`Oc1c(Br)cc(/C=N/n2c(-c3ccccc3)n[nH]c2=S)c(O)c1Br` gave an inhibition of 28.5%.
With `Cc1cc(/C=N/n2c(COc3ccccc3C)nc3ccccc3c2=O)c(O)c([N+](=O)[O-])c1` the inhibition was 15%.
`Cc1ccc(-c2cc3nc(-c4ccc(Br)cc4)cc(N)n3n2)cc1` gave an inhibition of -9.8%.
With `COc1cc(/C=C/C(=O)c2ccc3c(c2)OCO3)cc(Cl)c1O` the inhibition was 13.2%.
In the case of `CC(=O)c1c(C)oc2c1C(=O)c1ccccc1C2=O`, the inhibition is reported as 79.5% (active).
`Clc1ccc(-n2nnc(-c3cccnc3Cl)n2)cc1Cl` gave an inhibition of -3%.
`COc1cccc2sc(/N=C/N(C)C)nc12` gave an inhibition of 4.3%.
Molecule `COc1cc(C(=O)N2CCCCCCC2)ccc1OC1CCN(C(C)=O)CC1` has an inhibition of -27.7%.
For `C/C(=N\Nc1nc2ccccc2[nH]1)c1cc2ccccc2o1`, the inhibition was -21.6%.
With `COc1ccc(N(CC(=O)NCc2ccco2)C(=O)CNS(=O)(=O)c2ccc(Cl)cc2)cc1` the inhibition was 4.6%.
Work on `Cc1cccc(C)c1NS(=O)(=O)c1ccc2c(c1)C(=O)c1ccccc1C2=O` yielded an inhibition of -19.6%.
In the case of `Cc1ccc(-n2ncc3c(SCc4cccnc4)ncnc32)c(C)c1`, the inhibition is reported as 1.6%.
`COCCNC(=O)Cn1ccc2cc(S(=O)(=O)N3CCCCCC3)ccc21` showed an inhibition of -9.2%.
`Cc1cc(NC(=O)c2ccccc2F)n(-c2nc3ccccc3[nH]2)n1` showed an inhibition of -8.4%.
In the case of `CC(=O)N1[C@H](Cc2ccccc2)C=C[C@]1(C)C(=O)NCc1ccc(C)o1`, the inhibition is reported as 99.7% (active).
`CC(=O)Nc1ccc(NC(=O)/C=C/c2cccc(C(F)(F)F)c2)cc1` gave an inhibition of -14.7%.
Work on `CC(C)n1c(O)c(N=NC(=O)CNC(=O)c2cccnc2)c2ccccc21` yielded an inhibition of -19.7%.
